In paper PMC4336329 (PLoS ONE, 2015):
About 14,000 (4.5%) of roughly 310,000 compounds showed an effect of 50% or more. The effect is printed as a negative number. The sample holds strong results, similar compounds and a random draw of the others, so the mix is not that of the screen.

biological target: human ether-à-go-go-related gene (hERG) potassium channel (human, UniProt Q12809); assay: primary screen, population patch clamp on CHO cells stably expressing hERG; higher = less effect of the substance
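Also: peak tail current of the secondary pulse compared with the same well before compound.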

human ether-à-go-go-related gene (hERG) potassium channel, sequence (Q12809 whole entry, looked up): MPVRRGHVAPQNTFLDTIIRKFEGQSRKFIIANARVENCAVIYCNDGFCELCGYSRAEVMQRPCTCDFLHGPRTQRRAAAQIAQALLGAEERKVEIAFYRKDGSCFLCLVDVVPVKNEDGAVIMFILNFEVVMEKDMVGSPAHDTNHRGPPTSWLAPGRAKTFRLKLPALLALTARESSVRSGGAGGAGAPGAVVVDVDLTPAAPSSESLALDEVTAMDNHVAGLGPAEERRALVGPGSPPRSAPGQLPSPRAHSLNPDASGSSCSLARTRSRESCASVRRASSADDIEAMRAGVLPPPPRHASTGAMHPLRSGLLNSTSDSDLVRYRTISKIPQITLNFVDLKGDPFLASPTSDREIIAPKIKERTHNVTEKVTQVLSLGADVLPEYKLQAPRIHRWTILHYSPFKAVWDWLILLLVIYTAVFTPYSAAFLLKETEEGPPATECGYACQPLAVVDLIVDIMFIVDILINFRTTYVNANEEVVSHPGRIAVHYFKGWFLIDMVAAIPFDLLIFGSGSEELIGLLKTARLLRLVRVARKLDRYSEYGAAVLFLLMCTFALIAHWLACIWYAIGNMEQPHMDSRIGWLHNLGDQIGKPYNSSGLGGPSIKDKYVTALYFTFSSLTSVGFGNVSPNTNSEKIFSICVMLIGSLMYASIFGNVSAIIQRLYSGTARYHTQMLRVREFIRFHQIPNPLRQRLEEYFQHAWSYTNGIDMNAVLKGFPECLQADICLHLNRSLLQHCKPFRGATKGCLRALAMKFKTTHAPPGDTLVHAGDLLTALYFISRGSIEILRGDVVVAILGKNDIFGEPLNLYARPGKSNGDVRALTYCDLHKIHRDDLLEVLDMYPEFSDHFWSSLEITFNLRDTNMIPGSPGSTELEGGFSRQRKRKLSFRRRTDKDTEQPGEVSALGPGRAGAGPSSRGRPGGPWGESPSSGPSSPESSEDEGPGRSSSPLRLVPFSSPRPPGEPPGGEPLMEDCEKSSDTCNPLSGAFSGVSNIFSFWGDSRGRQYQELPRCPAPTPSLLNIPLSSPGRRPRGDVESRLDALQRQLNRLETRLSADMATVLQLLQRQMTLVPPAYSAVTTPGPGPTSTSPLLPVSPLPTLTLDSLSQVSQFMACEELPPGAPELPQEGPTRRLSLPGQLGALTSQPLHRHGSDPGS

SMILES | hERG current change (%, negative = inhibition) at 10uM [%]
CCC(=O)c1cc(F)c(N2CCN(C(=O)Cc3ccccc3)CC2)cc1C | -58.9
CC(=O)N/C(=N/c1nc(C)cc(C)n1)Nc1ccc(NC(C)=O)cc1 | 9.5
CC(=O)Nc1ccc(SCC(=O)Nc2oc(C)c3c(C)n[nH]c(=O)c23)cc1 | 8.72
COCCNC(=O)Cn1cnc2ccc(S(=O)(=O)N3CCC(C)CC3)cc2c1=O | -15.1
CCC(c1nnc(SCC(=O)Nc2ccc(C(C)=O)cc2)n1C1CCCCC1)N(C)C (centres unmarked) | -9.96
Cc1ccc(CNC(=O)c2ccc(Br)o2)cc1 | -18
O=C(NCc1ccco1)C1CCN(C(=O)c2cc3sccc3n2Cc2ccc(Cl)cc2)CC1 | -64.8
COC(=O)CN1C(CN2CCOCC2)=Nc2ccc(Br)cc2C1c1ccccc1 (centres unmarked) | -75.3
Cc1ccc(Nc2nc(N)nc(CSc3ncccn3)n2)cc1 | -18.7
CCOC(=O)c1cnc(-n2nc(C)cc2C)nc1Oc1ccc(C#N)cc1 | 21.3
O=C(N/N=C/c1cc(Cl)cc([N+](=O)[O-])c1O)C(O)(c1ccccc1)c1ccccc1 | -53
Cc1ccc(-c2c[n+](CC(=O)Nc3c(C)cccc3C)c3n2CCC3)cc1.[Cl-] | 14.1
Cc1ccc(CC(=O)NCc2ccc3c(c2)OCO3)cc1 | 2.24
CC(C)(CC(=O)O)CC(=O)Nc1ccc2c(c1)ncn2CCc1ccccc1 | 15.8
CCC(CC)C(=O)Nc1nnc(S(=O)(=O)N2CCc3ccccc32)s1 | 17.9
COC(=O)CCCC1=CC2=C(c3ccccc3)C(=O)C(C)(OC(=O)C3CCCC3)C(=O)C2=CN1CC1CC1 (centres unmarked) | -39.9
COC(=O)c1cc(S(=O)(=O)NCc2ccc(Br)cc2)c[nH]1 | -16.1
COc1ccc(S(=O)(=O)N2CCC(C(=O)NCCCc3ccccc3)CC2)cc1 | -35.9
CCOc1ccc(NC(=O)CSc2nnc(Cn3c(=O)sc4ccccc43)n2C)cc1 | -4.3
O=C(c1ccc(Cl)cc1)C1CCN(C(=O)c2ccccc2)CC1 | -34.3
CSCc1nnc(NC(=O)c2ccc(S(=O)(=O)N(C)C)cc2)o1 | 20.7
COc1ccc(-n2c(=O)c(CCC(=O)N(C)Cc3cccs3)nc3ccccc32)cc1 | -38.7
O=[N+]([O-])c1cc(/C=N/O)ccc1Oc1cccc(Cl)c1 | -53.7

SMILES | hERG current change (%, negative = inhibition) at 10uM [%]
COc1ccccc1CC(=O)N1CCCC(CCC(=O)NCc2ccccc2F)C1 (centres unmarked) | 2.97
CCN1CCN(C(=O)/C(=C/c2ccco2)NC(=O)c2ccccc2)CC1 | -70.4
CCN(CC)CCCNC(=O)Cn1cnc2sc(C)c(S(=O)(=O)N3CCC(C)CC3)c2c1=O | 11.1
O=C(OCC(=O)N1CCN(c2ccccc2)CC1)c1cc(Br)ccc1Cl | -25.3
Cc1ccccc1OCC(=O)N(Cc1nc(-c2ccccc2)no1)C(C)C | -15
CC1(OC(=O)CCc2ccccc2)C(=O)C=C2C=C(c3ccc(C#N)cc3)N(CC3CC3)C=C2C1=O (centres unmarked) | -44.6
CCOc1ccc(N2C(=O)CC(NC3CCN(C(=O)c4cccs4)CC3)C2=O)cc1 (centres unmarked) | -24.7
CCOCCCNC(=O)c1cccc(OC2CCN(S(C)(=O)=O)CC2)c1 | 12.6
Cc1ccc2[nH]c3c(c2c1)CN(C(=O)CN1CCN(C(=O)c2ccco2)CC1)CC3 | -5.97
O=c1[nH]c2ccccc2n2c(C(F)(F)F)nnc12 | 14
Cc1nnc(NC(=O)CSc2nnc(C)n2Cc2ccccc2)s1 | 17.7
CCCCn1c(CN(C)Cc2ccccc2)nc2c1c(=O)n(C)c(=O)n2C | -39.9
CN(C(=O)COC(=O)CNS(=O)(=O)/C=C/c1ccccc1)C1CCS(=O)(=O)C1 (centres unmarked) | 23.3
Cc1ccccc1C(=O)Nc1cccc(-c2ccc3nncn3n2)c1 | -2.94
Cc1ccc(C2C(C(=O)c3cc4ccccc4o3)=C(O)C(=O)N2c2cc(C)on2)cc1 (centres unmarked) | 19.3
COc1ccccc1/C=N/NC(=O)c1cccc(OC(F)(F)C(F)F)c1 | -9.51
COc1ccc2c(C)c(CCC(=O)NCCCN3CCCC3=O)c(=O)oc2c1C | 1.56
CC(C(=O)Nc1cccc(S(=O)(=O)N2CCOCC2)c1)N1CCN(c2ccc(F)cc2)CC1 (centres unmarked) | -40.3
COc1ccc(S(=O)(=O)n2ccc(-c3ccc(OCCN(C)c4ccccn4)cc3)n2)cc1 | 11.4
O=C(O)C1=C[C@@H](C2CCCCC2)C[C@@H](OCCCCO)O1 | 9.42
CC(=O)Nc1ccc(C(=O)CN2C(=O)NC3(CCOc4ccccc43)C2=O)c(F)c1 (centres unmarked) | -20.5
O=C(N[C@@H](Cc1ccccc1)C(=O)NC1CCCCC1)c1ccco1 | 6
Cl.O=C(NCCN1CCN(c2ccccc2)CC1)c1cccc(Cl)c1 | -54.2

SMILES | hERG current change (%, negative = inhibition) at 10uM [%]
N#Cc1ccc(OCC(=O)OCC(=O)Nc2cc(C(F)(F)F)ccc2N2CCOCC2)cc1 | -57.7
Cc1cc([N+](=O)[O-])ccc1NC(=O)CSc1nncn1-c1ccccn1 | -28.1
CCOc1ccccc1NC(=O)Cn1c(-c2ccc(Cl)cc2)noc1=O | -2.01
COc1ccc(OC(C)C(=O)Nc2cccc([N+](=O)[O-])c2)cc1 (centres unmarked) | -58.8
Cc1ccc(C)c(S(=O)(=O)N2CCN(C(=O)CCNC(=O)c3ccc(Br)cc3)CC2)c1 | -33.4
CC(C)n1nc(C(=O)NNC(=O)c2ccc(OC(F)F)cc2)c2ccccc2c1=O | -76.3
COc1cccc(OC)c1C(=O)Nc1c(C(=O)N2CCN(C)CC2)oc2ccccc12 | -29.1
CCC(C)CCN1C(Nc2ccccc2)=NC[C@@H]1CC(C)C (some centres unmarked) | -41.1
COc1ccc(Cl)cc1NC(=O)CN(C)C(=O)c1ccc(N2CCCCC2)c([N+](=O)[O-])c1 | -18.8
O=C1OC(c2ccc(Br)cc2)=N/C1=C\N1CC2CC(C1)c1cccc(=O)n1C2 (centres unmarked) | -45.2
CN1C(C(=O)NCc2ccco2)=CC(c2ccc(F)cc2)=NS1(=O)=O | -34.2
N#C/C(=C(/O)COC(=O)c1cccnc1Cl)c1nc2ccccc2[nH]1 | 25.6
COc1ccc(CN(C)CC(=O)c2c(N)n(Cc3ccccc3)c(=O)n(C)c2=O)c(OC)c1 | -66.1
O=C(NCC1CC1)Nc1ccccc1 | 16.3
CCOC(=O)COc1ccc([N+](=O)[O-])cc1 | -5.07
c1cncc(CSc2ccc(-c3cccnc3)nn2)c1 | 9.04
O=C(c1cc(-c2ccc(Cl)s2)nc2ccccc12)N1CCCC1 | 4.92
Cc1cccc(NS(=O)(=O)c2ccc(C(=O)NCC(c3ccco3)N3CCCCC3)cc2)c1C (centres unmarked) | -55.6
Cc1cc(-c2nnc(CSc3nnc(NC(=O)c4ccc(C(C)(C)C)cc4)s3)o2)ccc1[N+](=O)[O-] | 4.92
COc1ccc(CNc2ccc3c(c2)nc(C)n3C)cc1OC | -17.1
O=C(NC(=S)Nc1ccc(CN2CCOCC2)cc1)c1cc2ccccc2o1 | 11.7
CCC1Nc2ncnc(N3CCN(c4ccccn4)CC3)c2N(Cc2ccc(Cl)cc2)C1=O.O=C(O)C(F)(F)F (centres unmarked) | -73.8
O=C(COC(=O)c1ccc(F)cc1F)Nc1ncccn1 | -3.24

SMILES | hERG current change (%, negative = inhibition) at 10uM [%]
O=C(NCCN1CCOCC1)c1cc2sccc2n1Cc1ccc(F)cc1 | -47
COc1ccc2oc(C(=O)NCCC(C)C)c(C)c2c1 | -0.78
Oc1ccccc1C1=NN(c2ccccc2)C(c2ccc(F)cc2)C1 (centres unmarked) | 9.68
COc1ccccc1C(=O)Nc1ccc2c(c1)nc(CN1CCCCC1)n2C | -21.8
Cc1ccc(S(=O)(=O)N2CCCCC2CCNC(=O)C(=O)NCC2CCCO2)cc1 (centres unmarked) | -23.6
N=c1c2c3c(sc2ncn1Cc1ccccc1)CCCC3 | -49.7
C=C(C)CCC(C)N1CCC(n2nccc2NC(=O)CCCc2ccccc2)CC1 (centres unmarked) | -74.2
CCOC(=O)CSc1nnc(-c2cc(OC)c(OC)c(OC)c2)o1 | 12.1
COc1ccccc1C(=O)CC(=O)C(=O)Nc1cccc([N+](=O)[O-])c1C | 8.79
CCn1c(SCC(=O)Nc2ccc(OC)cc2)nnc1-c1ccco1 | -22.3
CC(C)c1ccc(/C=C(\NC(=O)c2ccccc2)C(=O)NCCN2CCOCC2)cc1 | -61
O=C(CN(C1CCCCC1)S(=O)(=O)c1ccc(Cl)cc1)NCc1cccnc1 | -74.4
COc1ccc(NC(=O)NCCN2CCCCC2)cc1 | -10.1
Cc1ccc(C(=O)c2cc([N+](=O)[O-])ccc2N2CCCCC2)cc1C | 6.24
COc1ccc(-c2cc(=O)oc3cc(OC(C)C(=O)NCc4ccccn4)ccc23)cc1 (centres unmarked) | -54.8
COc1ccc(C(=O)N/N=C/c2ccc(N3CCOCC3)s2)cc1OC | 11.6
COc1cccc(OC)c1OCCNCC1CSc2ccccc2O1.Cl (centres unmarked) | -53.6
CCN1CCN(C(=O)c2nn(C)c3c2CS(=O)(=O)c2ccccc2-3)CC1 | 12
COc1ccc(Cl)cc1C(=O)NNC(=O)CSc1nnnn1C | 9.95
CN(C)S(=O)(=O)c1ccc(N2CCCC2)c(C(=O)Nc2nc(-c3cc(F)ccc3F)cs2)c1 | 0.334
